# Assay results as given in PubChem BioAssay AID1645855 (Buhrlage Lab, Dana-Farber Cancer Institute and Novartis …, 2021).
# About 3,100 (6.6%) of roughly 47,000 compounds were called active. This is one part of a sample in which actives are shown more often than they occur. Rule as the data show it: active = inhibition above about 30%; inactive = the rest.
# Biological target: Ubiquitin carboxyl-terminal hydrolase 17-like protein 5 (Homo sapiens) (UniProt A8MUK1)
# Experiment: blocks human USP17 ubiquitin-rhodamine cleavage (AID 1645855)
# Details: purified USP17, Ub-rhodamine cleavage fluorescence, 3 h; at 50 µM; hits give high values
# Ubiquitin carboxyl-terminal hydrolase 17-like protein 5 (Homo sapiens), sequence (A8MUK1 whole entry, looked up): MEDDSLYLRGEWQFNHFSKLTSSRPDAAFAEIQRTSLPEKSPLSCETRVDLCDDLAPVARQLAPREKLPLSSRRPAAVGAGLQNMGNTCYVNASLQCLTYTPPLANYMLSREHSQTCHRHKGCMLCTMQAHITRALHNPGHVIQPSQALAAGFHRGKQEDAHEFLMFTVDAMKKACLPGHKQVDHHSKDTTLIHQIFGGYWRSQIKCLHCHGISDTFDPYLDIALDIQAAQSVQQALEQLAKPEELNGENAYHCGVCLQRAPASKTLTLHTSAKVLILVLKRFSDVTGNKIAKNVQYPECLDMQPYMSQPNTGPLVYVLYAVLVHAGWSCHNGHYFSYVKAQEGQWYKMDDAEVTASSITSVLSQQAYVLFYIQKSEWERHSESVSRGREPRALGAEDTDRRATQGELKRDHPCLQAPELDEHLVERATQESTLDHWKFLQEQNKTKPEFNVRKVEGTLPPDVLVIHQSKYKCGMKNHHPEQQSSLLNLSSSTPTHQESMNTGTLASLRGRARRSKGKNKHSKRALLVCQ
row,Structure (SMILES),inhibition
1,Cc1ccc(Nc2nc(C(=O)NCCN3CCCCC3C)cc3occc23)cc1Cl (stereo unspecified),-11.2% (inactive)
2,O=C(NCC1CC1)c1nc(-c2ccc3[nH]ccc3c2)no1,-9.5% (inactive)
3,CC(C)(C)n1nc(C2CC2)c(Br)c1NC(=O)c1ccccc1F,93.7% (active)
4,CC1COc2ccccc2N1C(=O)c1ccc(F)cc1 (stereo unspecified),0.747% (inactive)
5,Cc1ccc(NC(=O)CCC(=O)N(c2ccccc2)c2ccccc2)cc1Cl,6.95% (inactive)
6,Cn1c(CCNC(=O)c2ccc(C(C)(C)C)cc2)nc2cccnc21,-167% (inactive)
7,CCN(CC)S(=O)(=O)c1cc(C(=O)Nc2ccc(-c3cn4ccsc4n3)cc2)ccc1Cl,16.3% (inactive)
8,CC(C)(C)CC(=O)N1CCc2cc(-c3csc(NC(=O)c4ccccn4)n3)ccc21,2.12% (inactive)
9,COc1cccc(NC(=O)c2ccc3c(c2)N(S(C)(=O)=O)CC3)c1,30.4% (active)
10,O=C(c1cccnc1)N1CCC(c2cccc(Cc3ccccc3Cl)n2)CC1,-11.1% (inactive)
11,O=c1ccc(-c2nc(-c3cnccn3)no2)cn1Cc1ccccc1C(F)(F)F,7.06% (inactive)
12,O=C(N[C@@H]1C[C@@H](Oc2cccnc2)[C@H](O)[C@H]1N1CCCCC1)c1cnco1,-6.77% (inactive)
13,Cn1c(=O)c2ncn(CC(=O)Nc3ccc(-c4nc5ccccc5o4)cc3)c2n(C)c1=O,8.05% (inactive)
14,Cn1c(=O)c2c(ncn2CC(=O)OCc2cccc([N+](=O)[O-])c2)n(C)c1=O,-12.3% (inactive)
15,CNc1cnc(CC2CCCN(C(=O)c3scnc3C)CC2)cn1 (stereo unspecified),-9.92% (inactive)
16,C[C@H](NC(=O)c1ccc2c(c1)OCO2)c1nc2cc(-c3ccc(F)cc3)ncn2n1,35% (active)
17,O=C(Nc1ccccc1-c1nc2ccccc2[nH]1)c1cc(S(=O)(=O)N2CCOCC2)c(Cl)cc1Cl,-21.9% (inactive)
18,C#CCOc1ccc(CN2CCc3nc(-c4cccnc4)[nH]c(=O)c3C2)cc1OC,-0.00604% (inactive)
19,COc1ccc(-c2nc3c(c(=O)c4ccccc4n3C)c(=O)n2CCc2ccc(OC)c(OC)c2)cc1,7.74% (inactive)
20,COc1ccc(CN=C2NS(=O)(=O)C(c3ccc(F)cc3)=C2C)cc1OC,66.4% (active)
21,O=C(c1cc(Cl)ccc1F)N1CCC(c2nc(C3CC3)n[nH]2)CC1,-2.96% (inactive)
